This is an account of results in PubChem BioAssay (NCI).

Values joined by “and” are separate entries in the source; they are usually repeats but may differ in a detail not shown here. Identical values can stand only once. The panel holds about 83,000 compounds, 20% with a hit somewhere; the sample as a whole holds those more often.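 For each line, cells grew in 96-well plates with the test compound present at a single concentration for 48 hours.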 Active and inactive are the calls of the source. The calls were made as follows: active = growth percent below 10; inactive = the rest.

What all share (assay): NCI-60 one-dose screen, 48 h (100 = growth as untreated, 0 = no growth, -100 = all killed)
Conditions in all cases: 10 µM unless noted

Assay [1] relates to NCI-H23 lung.
The test system of assay [2] is NCI-H226 lung.
In assay [3] the test system is NCI-H322M lung.
The subject of assay [4] is HOP-62 NSCLC.
In assay [5] the test system is NCI-H460 lung.
The test system of assay [6] is HOP-92 NSCLC.
For assay [7], the system named is NCI-H522 lung.
Assay [8] deals with A549/ATCC NSCLC.
The subject of assay [9] is 786-0 renal.
Assay [10] deals with COLO 205 colon.
Assay [11] has as its system DU-145 prostate.
The subject of assay [12] is K-562 leukemia.
Assay [13] has as its system MALME-3M melanoma.
Assay [14] deals with MDA-MB-231 breast.
The test system of assay [15] is RXF 393 renal.
Assay [16] deals with SF-268 CNS.
The test system of assay [17] is SF-295 CNS.
The test system of assay [18] is SF-539 CNS.
Assay [19] has as its system UACC-257 melanoma.
Assay [20] relates to M14 melanoma.

On to `Cc1cc(N=Nc2ccc(C)c(N=Nc3cc(C)c(N)cc3N)c2)c(N)cc1N`, for which the growth was 89.5% (inactive) and 78.4% (inactive) in assay [1]; 87.5% (inactive) and 95.3% (inactive) in [2]; 92% (inactive) and 91% (inactive) in [3]; 60.6% (inactive) and 80.8% (inactive) in assay [4]; 97.4% (inactive) and 93.2% (inactive) in [5]; 66.2% (inactive) in [6]. The growth is 89.9% (inactive) and 54.9% (inactive) in assay [7]; 95.2% (inactive) and 81% (inactive) in assay [8]; 94.5% (inactive) and 102% (inactive) in [9]; 92.5% (inactive) and 81.2% (inactive) in assay [10]; 107% (inactive) and 90.9% (inactive) in assay [11]; 75.9% (inactive) and 34.5% (inactive) in assay [12]. Moreover, the growth in [13] is 89.3% (inactive) and 98.5% (inactive); in assay [14] it was 68.6% (inactive) and 73.3% (inactive); in [15] it was 91.1% (inactive) and 89.1% (inactive); in [16], 98.9% (inactive) and 80.7% (inactive); in assay [17], 98.6% (inactive) and 66% (inactive); in [18], 87.9% (inactive) and 99.8% (inactive). Moreover, the growth in assay [19] was 91.4% (inactive) and 89.9% (inactive); in assay [20] it was 90.8% (inactive) and 65.4% (inactive).
For `CC(=O)c1ccc2c(c1)N(CCCN1CCN(CCO)CC1)c1ccccc1S2`, the growth in assay [1] is 98.1% (inactive) and 55.9% (inactive); in assay [2], 84.5% (inactive) and 68.2% (inactive); in assay [3], 98.8% (inactive) and 46.9% (inactive); in assay [4], 90.7% (inactive) and 43.1% (inactive); in [5], 101% (inactive) and -11.3% (active); in assay [6], -3.7% (active). For the same compound, the growth is 67.3% (inactive) and 35.3% (inactive) in assay [7]; 45.5% (inactive) in assay [8]; 85.9% (inactive) and -18.4% (active) in [9]; 134% (inactive) and -82.8% (active) in [10]; 104% (inactive) and 53.3% (inactive) in assay [11]; 95.3% (inactive) and -16.7% (active) in [12]. Besides, the growth is 86.5% (inactive) and -80% (active) in [13]; 91% (inactive) and -12.3% (active) in assay [14]; 32.6% (inactive) and -8.21% (active) in assay [15]; 98.3% (inactive) and 37.5% (inactive) in assay [16]; 100% (inactive) and -53% (active) in [17]; 89% (inactive) and 14.7% (inactive) in [18]. Besides, the growth in assay [19] was 30.4% (inactive) and -66.5% (active); in [20] it was 94.8% (inactive) and -87.4% (active).
Take `O=C1c2ccccc2C(=O)c2c(NCCNCCO)ccc(NCCNCCO)c21`: the growth in [1] was -70.8% (active) and 25.8% (inactive) and 29.5% (inactive); in [2], -56.8% (active) and -20.6% (active) and -27.1% (active); in [3], 7.84% (active) and 19.3% (inactive) and -5.07% (active); in assay [4], -20.4% (active) and 3.59% (active) and 9.04% (active); in [5], 1.72% (active) and 5.39% (active) and 5.06% (active); in [6], -7.34% (active) and -5.98% (active). The growth in [7] was -86.2% (active) and -57.7% (active) and -56.1% (active); in [8], 14.3% (inactive) and 1.64% (active); in [9], 0.75% (active) and 23.8% (inactive) and 25.2% (inactive); in assay [10], -51.3% (active) and 20.9% (inactive) and 30.2% (inactive); in assay [11], -41.7% (active) and 24.3% (inactive) and 14% (inactive); in assay [12] it was 135% (inactive) and 24.8% (inactive) and 7.96% (active). Besides, the growth in assay [13] is -15.3% (active) and 45.8% (inactive) and 46.7% (inactive); in assay [14], -6.87% (active) and 11.3% (inactive) and 12.1% (inactive); in assay [15] it was 0.645% (active); in assay [16] it was -16.6% (active) and 4.52% (active) and -6.95% (active); in assay [17], -21.5% (active) and 7.17% (active); in assay [18], -17% (active) and 29.6% (inactive) and 19.9% (inactive). The growth in assay [19] is 72.2% (inactive) and 89.1% (inactive) and 82.5% (inactive); in [20], 10.7% (inactive) and 47.4% (inactive) and 33.9% (inactive).
Turning to `O=[N+]([O-])c1ccc(-n2[nH]nnc2=S)cc1`, the growth was 98.5% (inactive) in [1]; 107% (inactive) in [2]; 92.8% (inactive) in assay [3]; 102% (inactive) in assay [4]; 110% (inactive) in [5]; 102% (inactive) in assay [6]. The growth in [7] was 91.3% (inactive); in assay [8], 102% (inactive); in [9], 106% (inactive); in [10], 100% (inactive); in assay [11], 112% (inactive); in assay [12] it was 102% (inactive). In addition, the growth in assay [13] is 89.2% (inactive); in assay [14], 93.6% (inactive); in assay [15], 166% (inactive); in assay [16], 98.3% (inactive); in [17], 95.2% (inactive); in assay [18], 104% (inactive). For the same compound, the growth in [19] was 113% (inactive); in assay [20], 109% (inactive).
